# According to the supplement of paper PMC6555819:
# Tested on: RARb homodimer (NR concentration 270 nM)
# Test: PBM binding z-score (relative to random genomic background probes); higher = stronger binding; sequences stand for … in GC…GCGATTGACAGCGTAGAATGAAGG
# How it was run: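 Regression normalization was applied to scanned fluorescence from custom Agilent 4×180K protein-binding microarrays. Before scanning, arrays were incubated 1 h with ligand-free nuclear receptor dimers, and binding was detected with antibodies against each partner (one per run). Binding z-scores use the random background probes as reference.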
row,Sequence,PBM binding z-score
1,ATATGTAGGTTAGATGGGGTCATTCAGACTAGGC,3.8
2,AATACAGGGTCTCTAGGCCAGAGTAGGTACGAAT,0.256
3,AGTCAAAGATCAGGACGAGGTAACGTAAAGCACG,-0.273
4,GATTGTAGATCAAGGTTAAGAAAGACTAAGCTAA,-0.213
5,TCTATTAGTTGAAGGGCAAGCGACGAGTCCGTTT,1.28
6,CCTTACGGCTCACTCCAGGTTATAGCATCGGAGT,0.313
7,CGTCCAGGGTCATAGGAGGTCAGTGAAGACAGAT,4.98
8,CCTTACGGGTCACTGACAGGTTACAGCATTTGGA,3.43
9,TAGCCTAGGTCATTGGGCCAGTTTAGTACGCATC,2.94
10,ATATGGAGGTTACATCCGGGTCATTCAGGCTATG,3.23
11,AGTCAGAGTTCAGGACGAGGTAACGTAAAGCACG,2.72
12,CAAACTAGGTAACAGAGGTCAAAGTCCGTGCGTA,4.45
13,GTACCAAGGTGAATAGGTCGTAGATGAGTAGGCG,1.92
14,CCTACTGGGCCAAGGTGATTGATCAGTCAAAGCA,-0.085
15,ATATGTAGGTTAGCTGGGGTCACTCAGACTAGGC,4.11
16,AATACAGCGTCACTAGGCCAGAGTAGGTACGAAT,-0.144
17,CCTAGCAGGCCAATCTGGGTCACTCCAGGCTTGA,2.01
18,GCATATAGGTAATACAAAGTGAAAGTCCGATTGT,-0.658
19,AGAATGAGGTTATACGCAGATCAGGGAAGAAAGT,0.779
20,CCAGACAGGTGAGAAGGAAACTCAGCCTCGATTA,-0.0325
21,GCAGACAGCTGAAACGCAGGTAACTCAGGGTGGC,-0.98
22,CGTCCAAGGTGATAGGAGGTCAGTGAAGACAGAT,3.59
